Test results as given in PubChem BioAssay AID1851 (National Center for Advancing Translational Sciences (NCATS), 2009).
Among all 16,000 compounds or so, about 5,700 (36%) were called active. Another 24% or so got no clear call; they are omitted. Calls come from the whole dose curve; as a rule, active = well fitted curve in the direction sought with a large enough effect; inconclusive = small, poorly fitted or top-dose-only effect, or effect the other way; inactive = no such curve, though single readings can be large or run the other way. The list shows a part of the results.

These molecules were tested against Cytochrome P450 1A2 (Homo sapiens) (UniProt P05177) (assay: Cytochrome panel assay with activity outcomes). Conditions: recombinant CYP, pro-luciferin dealkylation, luminescence, p450-cyp1a2; series mostly up to 57.1 µM.
% is set by controls: 0 for no effect and ±100 for the full control effect.

Cytochrome P450 1A2 (Homo sapiens), sequence (P05177 whole entry, looked up): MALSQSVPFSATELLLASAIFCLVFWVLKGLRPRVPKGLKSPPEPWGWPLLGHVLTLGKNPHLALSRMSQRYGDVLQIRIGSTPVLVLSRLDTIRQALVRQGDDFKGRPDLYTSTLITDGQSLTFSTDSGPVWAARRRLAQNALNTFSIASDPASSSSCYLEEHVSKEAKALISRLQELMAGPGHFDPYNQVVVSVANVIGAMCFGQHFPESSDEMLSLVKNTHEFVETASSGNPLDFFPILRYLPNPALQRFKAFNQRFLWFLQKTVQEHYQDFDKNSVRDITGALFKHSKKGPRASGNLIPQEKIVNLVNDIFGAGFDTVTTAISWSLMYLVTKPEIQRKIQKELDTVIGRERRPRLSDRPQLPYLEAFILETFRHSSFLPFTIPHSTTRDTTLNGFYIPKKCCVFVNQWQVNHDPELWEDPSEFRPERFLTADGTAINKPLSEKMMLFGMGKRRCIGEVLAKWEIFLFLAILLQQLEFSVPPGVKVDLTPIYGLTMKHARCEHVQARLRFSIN

SMILES | activity, negative = inhibition | AC50
CC(C)NC(=O)N1CCCC2(CCN(C(=O)c3csnn3)CC2)C1 | – | inactive
O=C(N/C(=C\c1cccnc1)C(=O)N1CCOCC1)c1cccc(Br)c1 | – | inactive
COc1ccc(-c2cc(C(F)(F)F)nc(NCc3cccnc3)n2)cc1 | – | 0.794 µM (active)
CCN1C(=O)[C@H]2[C@@H]3[C@H](O)C=CC(=O)[C@H]3CC[C@H]2C1=O | -16.7% [at 11.4 µM] (inactive) | –
O=C1CCCCC(=O)c2ccccc2N1 | – | inactive
S=C(Nc1ccc2cn[nH]c2c1)Nc1ccc2cn[nH]c2c1 | – | 0.126 µM (active)
Cc1cc(C)c2nc(-c3ccccn3)cc(C(=O)Nc3ccc(S(=O)(=O)Nc4cc(C)on4)cc3)c2c1 | – | inactive
COCCn1c(=O)c(-c2cccs2)nc2cnc(N3CCN(C)CC3)nc21 | – | 15.8 µM (active)
CCCC(=O)Nc1ccc2nc(SCC(=O)Nc3ccc(N4CCOCC4)c(Cl)c3)sc2c1 | – | inactive
N=C(N)c1ccccc1 | – | inactive
COC(=O)[C@@H]1CC[C@H](C)[C@@H](c2ccc(C)cc2)N1C(=O)c1ccc(/C=N\O[C@@H](C)CN2CCCCc3nc(C)c(C)cc32)cc1 | -5.58% [at 11.4 µM] (inactive) | –
CCOC(=O)C1CCN(C(=O)c2ccccc2NC(C)=O)CC1 | – | inactive
O=c1c(-c2ccc(F)cc2)nc2cnc(N3CCNCC3)nc2n1Cc1cccs1 | – | 10 µM (active)
CN(C)c1ccc(-c2ccc3ncnc(-n4ccnc4)c3c2)cc1 | – | 0.316 µM (active)
CN(CC[C@@H](Oc1ccc(-c2ccccc2)cc1)c1ccc(F)cc1)CC(=O)O | – | inactive
CCN1C(=O)[C@@H]2[C@H]3C(=CC[C@H]2C1=O)C(=O)[C@H]1OC1[C@H]3O (stereo partly drawn) | -3.23% [at 11.4 µM] (inactive) | –
CC(C)COCC1CC2(CC(C)(c3csc(N)n3)OC2=O)C(=O)O1 (stereo not drawn) | – | inactive
CCOC(=O)CCN1C(=O)[C@H]2[C@@H]3[C@H](O)C=CC(=O)[C@H]3CC[C@H]2C1=O | -6.05% [at 11.4 µM] (inactive) | –
C/C(CCN1CCCCc2nc(C)c(C)cc21)=N\O[C@@H](C)CN1CCCc2nc(C)c(C)cc21 | -40.3% [at 11.4 µM] (inactive) | –
CC(=O)NCCNc1ncnc2ccc(-c3c(C)noc3C)cc12 | – | 15.8 µM (active)
Cc1ccccc1/C=N\NC(=O)c1csnn1 | – | 1 µM (active)
COc1ccccc1-c1nc(NC2CC2)c2ccccc2n1 | – | 0.316 µM (active)
CN[C@@H]1[C@H](O[C@H]2[C@@H](O[C@@H]3[C@@H](O)[C@@H](O)[C@@H](N=C(N)N)[C@@H](O)[C@@H]3N=C(N)N)O[C@@H](C)[C@]2(O)CO)O[C@H](CO)[C@@H](O)[C@@H]1O | – | inactive
